Test results from PubChem BioAssay AID2098 (Broad Institute, 2009).
Among all 300,000 compounds or so, about 2,300 (0.77%) were called active. Many of the other results were omitted from the sample, so actives are more common in it than they were. Unmarked numbers belong to inactive results.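 How the source made its calls: active means more than half of replicate wells show activity change below -50%, luminescence cut by over half; inconclusive means some wells, but at most half, below -50%; inactive means no replicate well below -50%.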

Test: HSF1 inhibitors in luciferase reporter cells, primary screen, cell-based, NIH3T3, luminescence (AID 2098);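 further: luciferase reports HSF-1 transcriptional activity via heat shock element; 0% = median of DMSO wells and -100% = zero luminescence signal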
Details: NIH3T3-HGL HSE-luciferase, MG132-induced, luminescence 8 h; hits give low values; screened at 7.5 µM (by protocol)

SMILES	activity change, negative = inhibition
CCCNC(=O)CCn1cc(-c2ccc(OC)cc2)nc1CCN	-7.76%
CN(C)S(=O)(=O)c1cccc(NC(=O)Cc2ccsc2)c1	5.64%
CCOc1ccc(C2=CC(c3ccccc3)n3ncnc3N2)cc1 (stereo unspecified)	-4.36%
Cc1ccc(OCC(=O)c2cc(C)n(Cc3ccco3)c2C)c([N+](=O)[O-])n1	-39.8%
Cc1cc2oc3ccc(NCCC4CCCN4C)cc3c(=O)c2cc1C (stereo unspecified)	6.14%
CC1(OC(=O)CCc2ccccc2)C(=O)C=C2C=C(c3ccc(C#N)cc3)N(CCc3ccccn3)C=C2C1=O (stereo unspecified)	-80.1% (active)
Brc1ccc2nc(N3CCCC3)sc2c1	22%
O=C(COC(=O)c1cccc(Cl)c1)Nc1ccc2[nH]c(=O)[nH]c2c1	-4.05%
CN(/N=C/c1ccccc1)C(=S)c1ccccc1	-0.878%
COc1ccc(C)cc1NC(=O)CSc1nnc2ccc(-c3ccccn3)nn12	-4.51%
O=C(COC(=O)Cc1ccccc1F)NNC(=O)c1ccc(Cl)cc1	-1.7%
COC(=O)/C=C\C(=O)Nc1cccc([N+](=O)[O-])c1	-76.8% (active)
O=C(c1ccc(F)c(S(=O)(=O)N2CCOCC2)c1)N(CCc1ccccc1)Cc1ccccc1	5.02%
COc1ccc(C(=O)Nc2cccc(NC(=O)c3ccc(OC)cc3OC)n2)c(OC)c1	-27.9%
Cc1nc2ccc(C(=O)N(C)CC3CCCN(CCc4ccc(Cl)cc4)C3)cc2[nH]1 (stereo unspecified)	-3.74%
CCCCn1c(N)c(N(CC(C)C)C(=O)c2cccc(S(=O)(=O)N3CCN(C(C)=O)CC3)c2)c(=O)[nH]c1=O	0.146%
CC(C)(CCl)C(=O)Nc1ccc(Sc2ccc(F)cc2)cc1	6.39%
Cc1ccc(C)c(OCCC(=O)Nc2cccc(S(=O)(=O)N3CCCC3)c2)c1	3.66%
COc1ccc(C(=O)OCC(=O)NCCCc2ccccc2)cc1OC	-6.5%
CCN(CC)c1ccc(NC(=O)c2ccc(=O)[nH]c2)cc1S(=O)(=O)Nc1ccc(OC)cc1	2.04%
CN1C/C(=C/c2cccs2)C(=O)/C(=C\c2cccs2)C1	19.3%
COc1ccccc1C(=O)NC(CCSC)C(=O)N1CCN(C/C=C/c2ccccc2)CC1 (stereo unspecified)	6.22%
COCOc1cc(O)c(C(=O)/C=C/c2ccc(OCOC)c(OCOC)c2)c(OCOC)c1	23.1%

SMILES	activity change, negative = inhibition
Cc1ccsc1C(=O)OCC(=O)c1cc(C)n(CC2CCCO2)c1C (stereo unspecified)	-88.5% (active)
O=C(Nc1cccc(F)c1)c1cc(-c2ccco2)nc2ccccc12	-58.6% (active)
C#CCNC(=O)[C@H](Cc1ccc(C(=O)c2ccccc2)cc1)NC(=O)OC(C)(C)C	5.42%
CCC(C)N(C(=O)CSc1ncnc2c1cnn2-c1ccccc1)C1CCS(=O)(=O)C1 (stereo unspecified)	0.752%
CCc1c(C)nc(N2CCN(Cc3ccccc3)CC2)[nH]c1=O	-0.365%
Cc1nn(C)c(C)c1NS(=O)(=O)c1ccc(OC(F)(F)F)cc1	-8.93%
Cn1c(-c2sccc2OCc2cccc(C(F)(F)F)c2)n[nH]c1=S	-82.6% (active)
CC12CCC(=O)N1C(C(=O)NCCN1C(=O)S/C(=C\c3ccccc3F)C1=O)CS2 (stereo unspecified)	-0.188%
O=[N+]([O-])c1ccc(O)c(/C=N/Nc2ccccc2[N+](=O)[O-])c1	2.12%
COc1ccc(CNC(=O)C2CCCC2)cc1	-0.797%
O=C(NC1CCCCC1)c1ccc(CNc2c(N3CCOCC3)c(=O)c2=O)cc1	-0.199%
Cc1ccc(C(=O)N/N=C/c2cccc3ccccc23)cn1	2.62%
CN(CC(=O)NCc1cccnc1)S(=O)(=O)c1cc(Cl)ccc1Cl	1.42%
CC(C)N(Cc1nnc(-c2ccc(Cl)cc2)o1)C(=O)C1=COCCO1	-0.126%
CC1(c2ccc(Cl)cc2Cl)NC(=O)N(CC(=O)Nc2cccnc2Cl)C1=O (stereo unspecified)	1.88%
Cc1ccc(S(=O)(=O)N(C)c2ccc(OCC(=O)OCc3ccc(C#N)cc3)cc2)cc1	-4.36%
COc1ccc(C2=NN(C(=O)CSc3nc(=O)n4ccc(C)cc4n3)C(c3ccc(C)cc3)C2)cc1 (stereo unspecified)	11.2%
O=C(CN1CCOCC1)Nc1cccc([N+](=O)[O-])c1	6.69%
CS(=O)(=O)c1ccc(Cl)c(NC(=O)COC(=O)c2ncc(Cl)c(Cl)c2Cl)c1	0.97%
Cc1cc(C(=O)CSc2nc(N)cc(=O)[nH]2)c(C)n1Cc1ccco1	-33.6%
O=C(COC(=O)c1cnccn1)Nc1ccc(Cl)cc1C(F)(F)F	-5.67%
COc1ccc(Nc2ncnc3sc(-c4ccccc4)cc23)c(OC)c1	-2.06%
COc1ccc(NC(=O)c2cc(-c3ccc(C)o3)nc3ccccc23)cc1	8.98%

SMILES	activity change, negative = inhibition
O=C(COc1ccccc1Cl)Nc1ccccc1C(=O)NC1CC1	6.98%
O=C(OCC1OC(Oc2ccc(O)cc2)C(O)C(O)C1O)c1ccccc1 (stereo unspecified)	-1.79%
Cc1cccc(C(=O)NC(=S)N2CCN(c3ccc([N+](=O)[O-])cc3)CC2)c1	-62.5% (active)
COc1ccc(OC)c(S(=O)(=O)N2CCCC(C(=O)N3CCC(C(N)=O)CC3)C2)c1 (stereo unspecified)	-0.699%
NC(=O)C1=C[C@H](c2csc3ccccc23)C[C@H](OCc2ccc(CO)cc2)O1	5.45%
COc1ccc(N(CC(=O)NC2CCCCC2)S(=O)(=O)c2c(C)[nH]c(=O)[nH]c2=O)cc1	4.32%
CCOc1ccc(NS(=O)(=O)c2ccc(C(=O)NCC(c3ccccc3OC)N3CCCC3)cc2)cc1 (stereo unspecified)	-3.53%
COC(=O)c1sc(NC(=O)c2ccc(OC)cc2OC)nc1C	-40.1%
Cc1sc2nc(CSCC(=O)NC3CCCCC3)[nH]c(=O)c2c1C	16.5%
O=C(CSc1nn(-c2ccc(F)cc2)c(=S)s1)NC1CCS(=O)(=O)C1 (stereo unspecified)	2.24%
Cc1ccc(C)c(N2CCN(C(=O)CCCCCn3c(=S)[nH]c4ccc(N5CCOCC5)cc4c3=O)CC2)c1	-73.3% (active)
COc1ccc(C(=O)c2c3ccc([N+](=O)[O-])cc3[n+]([O-])n2CCCN)cc1	13.3%
COc1ccc(C(=O)N(Cc2ccccc2)c2ccc(C)cc2)cc1S(=O)(=O)N1CCOCC1	4.46%
COc1cccc(CCNC(=O)COc2cccc3c2OC(C)(C)C3)c1	-0.825%
Cc1ccc(NC(=O)CN(C)C(=O)c2ccc(Br)o2)cc1	0.545%
O=C(NCCS(=O)(=O)NCc1ccc(F)cc1)c1ccccc1	0.252%
O=S(=O)(/C=C/c1ccccc1)N1CCNCC1	0.181%
COC(=O)c1c(-c2ccsc2)oc2ccc(-c3cc(OC)c(OC)c(OC)c3)cc12	0.511%
Cc1cc(C)c(SCCc2ccncc2)c(C)c1	-16.4%
NS(=O)(=O)c1ccc(CNC(=O)c2cnccn2)cc1	-54.3% (active)
COC(=O)CCNc1ccc2c(c1)OCCO2	-72.6% (active)
Cc1ccc(C)c(NC(=S)NCC(c2cccnc2)N2CCOCC2)c1 (stereo unspecified)	-6.11%
COc1ccc(S(=O)(=O)NC(C)C(=O)Nc2cccc([N+](=O)[O-])c2)cc1 (stereo unspecified)	-3.53%

SMILES	activity change, negative = inhibition
Cc1nn(C)c(Cl)c1CN1CCC(n2nccc2NC(=O)C2CCCC2)CC1	-53.5% (active)
CCOC(=O)N1CCN(C(=S)Nc2ccc(C)cc2C)CC1	-68.8% (active)
Cc1cc(C(=O)CCl)c(C)n1CC1COc2ccccc2O1 (stereo unspecified)	19.5%
COc1ccc(/C=C2/S/C(=N/N=C3\CC4CCC3(C)C4(C)C)NC2=O)cc1 (stereo unspecified)	-80.6% (active)
O=C(Nc1ccc(F)c(Cl)c1)C1CCN(S(=O)(=O)c2cccnc2)CC1	-56.8% (active)
CCc1ccc(C(CNc2nc(C(F)(F)F)nc3ccccc23)N(C)C)cc1 (stereo unspecified)	-82% (active)
Cc1cccc(NC(=O)c2nc(S(=O)(=O)Cc3ccccc3)ncc2Cl)c1	-83.8% (active)
O=S(=O)(NCc1ccccn1)c1ccc(Br)s1	-3.36%
CC1(c2nnc(Cc3ccccc3)o2)CC(c2ccccc2F)=NO1 (stereo unspecified)	-1.4%
O=C(COC(=O)CCOc1ccccc1)Nc1cc(S(=O)(=O)N2CCCCC2)ccc1Cl	5.19%
CCC1Nc2ncnc(N3CCN(c4ccccc4)CC3)c2N(Cc2ccc(Cl)cc2)C1=O (stereo unspecified)	11.2%
O=C(CS(=O)(=O)Cc1ccccc1)NCC1CCCO1 (stereo unspecified)	-53.1% (active)
CC(C)(C)Oc1ccccc1Nc1nc(NCCO)nc(N2CCCC2)n1	-2.91%
CCOC(=O)N1CCN(C(c2cccnc2)c2ccc3cccnc3c2O)CC1 (stereo unspecified)	26.3%
CSC1=N/C(=C\C=C\c2cccs2)C(=O)S1	-67.1% (active)
COC(=O)C1=C(C)Nc2ncnn2C1c1ccco1 (stereo unspecified)	0.145%
COc1ccc(NS(=O)(=O)c2ccc(C)c(C(=O)N(C)Cc3ccc(OC)cc3OC)c2)cc1	-0.123%
CC(C)N(C(=O)Cn1c(SCC(=O)N2CCN(c3ccccc3)CC2)nc2ccccc21)C(C)C	-10.4%
Cc1ccnc(NS(=O)(=O)c2ccc(NC(=O)c3ccc(S(=O)(=O)N(C)C)cc3)cc2)n1	1.75%
Cc1ccc(CSCC(=O)N(C)CC(=O)Nc2cccc(F)c2)cc1	-0.103%
CC1COc2ccccc2N1C(=O)c1ccc(F)cc1 (stereo unspecified)	-77.4% (active)
CC(=O)Nc1cccc(C(=O)OCC(=O)NCc2cc(C)c(O)c(C)c2)c1	9.36%
